Marburg entry – blocks Marburg virus binding or cell entry | Potency, µM (highest dose often 49.2 µM), for inactives: at the top dose activity change, negative = inhibition, hits mostly inhibitors | 6.5% of 18,000 active | Marburg virus pseudotype entry/binding inhibition, cell-based
LASV entry inh – Lassa virus entry inhibition; AID 720533; Potency, µM (top dose mostly 49.2 µM), for the others: at the highest dose activity change, negative = inhibition, usual class: inhibitors; Lassa virus pseudotyped entry inhibition, cell-based qHTS; 4.1% of 18,000 active
Starred values were filed as active, the others as inactive; ? = inconclusive; nt = no result shown; ! = repeats disagree; [ ] = dose if it differs, or a comment. Rows were chosen to be rich in hits. Some 8.6% of all compounds tested hit in one or more screens of this group. Calls follow the shape of the full dose curve; tested in HEK293 cells. % is scaled to controls: 0 for no effect and ±100 for the full control effect; potency is read from the fitted curve at half-maximal effect.

SMILES	Marburg entry	LASV entry inh
Cc1nn(-c2ccccc2)c(C)c1CC(=O)NCC1Cc2cc(F)cc(-c3cccnc3)c2O1 (centres undefined)	-11%	-13%
OCCOCCN1CCN(C(c2ccccc2)c2ccc(Cl)cc2)CC1 (centres undefined)	?	-17%
CCN(CC)CCOc1ccc2c(c1)C(=O)c1cc(OCCN(CC)CC)ccc1-2	6.3µM*	?
Cc1c(-c2ccc(O)cc2)nn(-c2ccc(O)cc2)c1-c1ccc(OCCN2CCCCC2)cc1	4µM*	32µM*
CCCCCCCCCCCCCCCCCCNC(=O)OC1CCN(C(=O)OC[C@H](COC(=O)N(Cc2cccc[n+]2CC)C(=O)c2ccccc2OC)OC)CC1	11µM*	13µM*
C[C@@]12CC[C@@H]3c4ccc(O)cc4CC[C@H]3[C@H]1CC[C@H]2O	7%[17.8 µM]	-12%[17.8 µM]
C/C=C/c1ccc(OC)cc1	16%	-3%
Clc1ccccc1CNCC1CCC(CNCc2ccccc2Cl)CC1 (centres undefined)	6.3µM*	20µM*
NCCCCCCNS(=O)(=O)c1ccc2c(Cl)cccc2c1	13µM*	28µM*
OC1C=C2CCN3Cc4cc5c(cc4C(C1O)C23)OCO5 (centres undefined)	13µM*	-28%
COC(=O)CC=C[C@H](C)[C@H](Cc1ccccc1Br)OC	50%[8.59 µM]	-11%[8.59 µM]
CC(C)(C)NCC(O)c1ccc(O)c(CO)c1 (centres undefined)	13%	-4%
COCOc1c2c(c(OCOC)c3c(OCOC)cccc13)C(=NNS(C)(=O)=O)C1=C2CCCC1	1%[8.59 µM]	-3%[8.59 µM]
O=C1c2ccccc2C(=O)c2ccccc21	5%	6%
O=[N+]([O-])c1ccc2c(c1)S(=O)(=O)C=C2	6.3µM*	11µM*
NC(=O)c1cccc(Nc2nccc(Nc3cccc(F)c3)n2)c1	-60%	32%
CCOC(=O)CCN1C(=O)[C@@H]2[C@H]3[C@H](O)[C@H](O)CC(=NNC(=O)OCc4ccc(OC)cc4)[C@H]3CC[C@H]2C1=O	22%[8.59 µM]	nt
Cc1c(C2CCN(CCc3ccccc3)CC2)noc1-c1ccc(Cl)cc1	11µM*	-12%
C[C@]12C[C@@](C)(C=C1C=Cc1ccc(C(F)(F)F)cc1)C(=O)C[C@H]2c1ccc(C(F)(F)F)cc1	48%[8.59 µM]	13%[8.59 µM]
COc1cc(/C=C/C(=O)O[C@H]2CC[C@]34C[C@]35CC[C@]3(C)[C@@H]([C@H](C)CCC=C(C)C)CC[C@@]3(C)[C@@H]5CC[C@H]4C2(C)C)ccc1O	1%	25µM*!
Nc1ccccc1	-3%	-10%
COc1ccc2ncn(-c3cc(OC(C)c4ccccc4Cl)c(C(N)=O)s3)c2c1 (centres undefined)	0.32µM*	?
CCCCCCC(C)(C)c1cc(OC)c2c(c1)OC(C)(C)[C@@H]1CC=C(C)C[C@@H]21	5%	-19%
COC1C(O)C(C)O[C@H](OC2CC[C@@]3(C=O)C4CC[C@]5(C)C(C6=CC(=O)OC6)CC[C@@]5(O)C4CC[C@@H]3C2)C1O (some centres undefined)	?	0.1µM*
CC(C)c1c(O)ccc2c1CCC1[C@@](C)(CO)CCC[C@@]21C (some centres undefined)	-8%	?
SMILES	Marburg entry	LASV entry inh
Cc1ccccc1OC[C@H](O)CO	-4%[17.8 µM]	0%[17.8 µM]
CC(C)(C)OC(=O)N1CCC[C@@H]1C(O)(c1ccccc1)c1ccccc1	-13%[8.59 µM]	0%[8.59 µM]
CN(C)c1ccc(-c2nccc(NCc3ccccc3)n2)cc1	?	-18%
CCCCCCCC/C=C\CCCCCCCC(=O)N[C@H](CO)Cc1ccc(O)cc1	?	14µM*
CCN1C(=NCCCOC(C)C)NC(c2ccccc2)C(C(=O)OC)=C1C (centres undefined)	-3%[8.59 µM]	7%[8.59 µM]
Clc1ccc(C[n+]2cc(-c3ccccc3)n3c2CCCCC3)c(Cl)c1	8.9µM*	?
CN1CCN(CCCN2c3ccccc3Sc3ccc(S(=O)(=O)N(C)C)cc32)CC1	?	-13%[17.8 µM]
CS(=O)(=O)c1ccc(-c2cccc3c2OC(CNC(=O)c2ccnc(Cl)c2)C3)cc1 (centres undefined)	9%	7%
CCCCCCCCCC(=O)O[C@H]1CC[C@H]2[C@@H]3CCC4=CC(=O)CC[C@]4(C)[C@H]3CC[C@]12C	19%	-9%
